In PubChem BioAssay (EPA / NIEHS) one finds outcome and AC50 data, which are given here for 10 compounds.

Each structure is given as a SMILES string. Records with an inconclusive call do not appear. Activity calls are given as the source filed them. How the source made its calls, unless noted: active means hit-call score of the fitted dose curve at least 0.9, where 1 is the maximum; inactive means score below 0.9.

In assay [1] the target is Oxysterols receptor LXR-alpha (Homo sapiens) (UniProt Q13133). Briefly: ATG_LXRa_TRANS: Attagene TRANS-FACTORIAL HepG2 Assay for human Liver X Receptor alpha (LXRa) (AID 2282980; active means hit-call score of the fitted dose curve at least 0.9, where 1 is the maximum). The settings on record: HepG2 Attagene TRANS reporter, LXRa transactivation. In a few lines: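 HepG2 cells transiently transfected with GAL4-UAS reporter units for chimeric NR-Gal4 proteins, exposed to chemicals for 24 h. Reporter mRNA quantified by RT-PCR and capillary electrophoresis; gain of signal fitted relative to DMSO.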
Chain of Oxysterols receptor LXR-alpha (Homo sapiens) (Q13133 whole entry, looked up, the tested form may be a part): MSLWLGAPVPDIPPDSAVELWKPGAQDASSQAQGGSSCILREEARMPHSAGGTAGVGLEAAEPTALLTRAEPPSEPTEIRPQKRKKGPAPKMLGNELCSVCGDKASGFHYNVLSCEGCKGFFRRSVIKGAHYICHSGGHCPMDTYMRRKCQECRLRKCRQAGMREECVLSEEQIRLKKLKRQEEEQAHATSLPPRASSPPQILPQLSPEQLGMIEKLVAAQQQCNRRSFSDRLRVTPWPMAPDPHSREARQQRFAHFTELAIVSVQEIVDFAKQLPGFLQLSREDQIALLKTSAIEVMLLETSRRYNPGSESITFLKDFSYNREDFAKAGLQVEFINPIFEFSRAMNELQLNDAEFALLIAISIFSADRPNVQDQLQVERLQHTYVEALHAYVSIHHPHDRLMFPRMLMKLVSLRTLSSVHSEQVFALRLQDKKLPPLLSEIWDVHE

For assay [2], the target named is Oxysterols receptor LXR-beta (Homo sapiens) (UniProt P55055). Nature of the assay: ATG_LXRb_TRANS: Attagene TRANS-FACTORIAL HepG2 Assay for human Liver X Receptor beta (LXRb) (AID 2282981; active means hit-call score of the fitted dose curve at least 0.9, where 1 is the maximum). The settings on record: HepG2 Attagene TRANS GAL4-LXRb reporter, mRNA. An outline of the steps:
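Liver-derived HepG2 cells transfected with Gal4-responsive reporters were dosed for 24 h. Activation was scored as rise in reporter mRNA, by RT-PCR and capillary electrophoresis, above DMSO baseline.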

Assay [3] is described as follows: ATG_M_32_TRANS: Attagene TRANS-FACTORIAL HepG2 Assay for M32 Transcription Factor (Internal Marker) (AID 2282984; active means hit-call score of the fitted dose curve at least 0.9, where 1 is the maximum;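 further: transcript level of a background control reporter unit measured by RT-PCR and capillary electrophoresis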). The settings on record: HepG2 Attagene TRANS M32 internal marker reporter. In a few lines: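 Fluorescence-detected mRNA induction, HepG2 liver cells, 24 h after dosing. Multiple GAL4-UAS reporter units introduced by transient transfection; background-control endpoint analysed for gain of signal against DMSO.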

The target of assay [4] is Transcriptional activator Myb (Homo sapiens) (UniProt P10242). Briefly: ATG_Myb_CIS: Attagene CIS-FACTORIAL HepG2 Assay for human Myeloblastosis (Myb) Proto-Oncogene Transcription Factor (AID 2282986). The settings on record: HepG2 Attagene CIS-FACTORIAL Myb reporter transcription; actives raise or lower the signal. In a few lines:
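HepG2 cells were transiently transfected with cis-regulated multiple reporter transcription units reflecting endogenous Myb activity, then exposed to compound for 24 hours. Reporter mRNA was measured by RT-PCR with capillary electrophoresis; bidirectional fitting versus DMSO baseline.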

Assay [5] concerns the target Nuclear respiratory factor 1 (Homo sapiens) (UniProt Q16656). Nature of the assay: ATG_NRF1_CIS: Attagene CIS-FACTORIAL HepG2 Assay for human Nuclear Respiratory Factor 1 (NRF1) Orphan Gene (AID 2282987). The settings on record: HepG2 NRF1 cis-element reporter, Attagene multiplex; actives raise or lower the signal. An outline of the steps: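 HepG2 cells transiently transfected with multiple reporter transcription units under cis-regulatory promoter control, so endogenous transcription-factor activity is read. After 24 h compound exposure, reporter mRNA quantified by RT-PCR, fluorescent labelling, HpaI digestion and capillary electrophoresis; bidirectional fitting versus DMSO.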

Assay [6] deals with Myc proto-oncogene protein (Homo sapiens) (UniProt P01106). Nature of the assay: ATG_Myc_CIS: Attagene CIS-FACTORIAL HepG2 Assay for human Myelocytomatosis (Myc) Proto-Oncogene Transcription Factor (AID 2282990). The settings on record: HepG2, Attagene cis-reporter transcription factor activity; actives raise or lower the signal. An outline of the steps: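 HepG2 cells transiently transfected with multiple cis-promoter-driven reporter transcription units, so endogenous TF activity is read. After 24 h compound exposure, reporter mRNA was quantified by RT-PCR, 6-FAM labelling, HpaI digestion and capillary electrophoresis; bidirectional fit versus DMSO.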
Chain of Myc proto-oncogene protein (Homo sapiens) (P01106 whole entry, looked up): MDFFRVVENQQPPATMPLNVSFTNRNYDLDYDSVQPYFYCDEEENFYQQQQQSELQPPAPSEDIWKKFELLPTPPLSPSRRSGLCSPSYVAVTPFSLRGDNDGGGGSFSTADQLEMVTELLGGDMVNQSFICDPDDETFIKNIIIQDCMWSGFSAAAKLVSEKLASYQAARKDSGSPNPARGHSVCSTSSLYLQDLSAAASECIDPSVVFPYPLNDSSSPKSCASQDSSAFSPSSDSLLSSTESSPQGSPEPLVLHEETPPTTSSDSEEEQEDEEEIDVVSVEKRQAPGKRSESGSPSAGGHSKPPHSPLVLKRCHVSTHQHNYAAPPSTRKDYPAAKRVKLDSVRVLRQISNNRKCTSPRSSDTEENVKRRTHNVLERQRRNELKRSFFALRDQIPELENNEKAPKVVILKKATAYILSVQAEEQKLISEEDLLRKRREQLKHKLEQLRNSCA

Assay [7] can be described thus: ATG_NF_kB_CIS: Attagene CIS-FACTORIAL HepG2 Assay for human Nuclear Factor Kappa B (NF-kB) (AID 2282991). The settings on record: HepG2 Attagene cis-factorial NF-kB reporter mRNA; actives raise or lower the signal. In a few lines: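 HepG2 cells transiently transfected with multiplexed cis-element reporter units measuring endogenous transcription factor activity; reporter mRNA read 24 h after dosing by RT-PCR, fluorescent labelling, HpaI digestion and capillary electrophoresis. Bidirectional fit against DMSO baseline.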

The target of assay [8] is Cellular tumor antigen p53 (Homo sapiens) (UniProt P04637). Nature of the assay: ATG_p53_CIS: Attagene CIS-FACTORIAL HepG2 Assay for human p53 Transcription Factor (AID 2282994). The settings on record: HepG2 p53 cis-element reporter, Attagene mRNA; actives raise or lower the signal. In a few lines: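 Read-out: reporter mRNA by RT-PCR plus capillary electrophoresis with fluorescence detection. Human HepG2 liver cells carried transfected multi-reporter cis-element constructs, dosed 24 h. Gain or loss of signal fitted bidirectionally against DMSO control.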
Chain of Cellular tumor antigen p53 (Homo sapiens) (P04637 whole entry, looked up): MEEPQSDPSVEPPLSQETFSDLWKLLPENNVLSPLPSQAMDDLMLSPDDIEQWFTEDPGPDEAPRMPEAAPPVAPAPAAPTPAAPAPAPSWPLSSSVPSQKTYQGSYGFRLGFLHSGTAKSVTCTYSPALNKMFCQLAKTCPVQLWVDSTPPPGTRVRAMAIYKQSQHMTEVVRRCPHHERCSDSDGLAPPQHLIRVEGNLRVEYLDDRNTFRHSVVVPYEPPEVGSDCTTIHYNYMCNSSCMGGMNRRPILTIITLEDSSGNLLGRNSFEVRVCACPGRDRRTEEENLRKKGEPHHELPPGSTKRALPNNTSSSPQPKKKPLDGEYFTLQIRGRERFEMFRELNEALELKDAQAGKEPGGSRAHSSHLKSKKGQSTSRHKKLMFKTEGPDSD

In assay [9] the target is Nuclear receptor subfamily 4 group A member 2 (Homo sapiens) (UniProt P43354). Briefly: ATG_NURR1_TRANS: Attagene TRANS-FACTORIAL HepG2 Assay for human Nuclear Receptor Related Protein 1 (NURR1) (AID 2282985; active means hit-call score of the fitted dose curve at least 0.9, where 1 is the maximum). The settings on record: HepG2 Attagene TRANS reporter, mRNA readout. An outline of the steps:
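Chimeric NR-Gal4 proteins were expressed in human HepG2 cells bearing GAL4-UAS reporter units, and induced reporter mRNA was quantified 24 h post-dosing by RT-PCR and capillary electrophoresis.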

Assay [10] in a line: ATG_NFI_CIS: Attagene CIS-FACTORIAL HepG2 Assay for human Nuclear Factor I (NFI) (AID 2282989). The settings on record: HepG2 cis-regulatory reporter, NFI response element transcription; actives raise or lower the signal. In a few lines: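 After transient transfection of HepG2 with cis-promoter reporter constructs and 24 h dosing, RNA is reverse-transcribed, amplified, 6-FAM end-labelled and HpaI-digested before capillary analysis. Bidirectional curve fitting against DMSO.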

A short description of assay [11]: ATG_NRF2_ARE_CIS: Attagene CIS-FACTORIAL HepG2 Assay for human Nuclear Factor Erythroid 2 Related Factor 2 (NFR2) response to Antioxidant Response Elements (ARE) (AID 2282992). The settings on record: HepG2 Attagene ARE/NRF2 reporter, transcription factor activity; actives raise or lower the signal. In a few lines: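 Readout: reporter mRNA quantified by RT-PCR plus FAM-labelled primer extension, HpaI digestion and capillary electrophoresis, 24 h after dosing transfected HepG2 cells. Gain or loss of signal is fitted bidirectionally against DMSO baseline.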

Assay [12] is described as follows: ATG_Oct_MLP_CIS: Attagene CIS-FACTORIAL HepG2 Assay for human Octamer-Binding Transcription Factor (Oct) (AID 2282993). The settings on record: HepG2 Attagene cis-factorial Oct reporter, mRNA; actives raise or lower the signal. In a few lines:
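Cells of the HepG2 line express promoter-controlled reporter sequences whose mRNA levels, after 24 h treatment, are measured by RT-PCR and capillary electrophoresis. Increases and decreases are scored relative to DMSO.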

The nature of assay [13]: BSK_3C_TissueFactor: BioMAP Diversity Plus: 3C Assay for Tissue Factor Biomarker Activity (AID 2282997). The settings on record: BioMAP 3C HUVEC, tissue factor biomarker readout; actives raise or lower the signal. In a few lines:
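Tissue Factor measured by ELISA, 24 h after treatment of primary HUVEC in the BioMAP 3C setting.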

Assay [14] can be described thus: BSK_3C_uPAR: BioMAP Diversity Plus: 3C Assay for Urokinase-type plasminogen activator receptor (uPAR) Biomarker Activity (AID 2282998). The settings on record: BioMAP 3C HUVEC, uPAR biomarker ELISA; actives raise or lower the signal. In a few lines:
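Endothelial primary cells of human umbilical vein origin received test chemical; 24 h later uPAR was assayed by ELISA. Fitting was bidirectional, DMSO as negative control.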
(An ELISA detects its analyte on a solid surface through an enzyme-linked reagent.)

Assay [15] can be described thus: BSK_3C_VCAM1: BioMAP Diversity Plus: 3C Assay for Vascular cell adhesion molecule 1 (VCAM1) Biomarker Activity (AID 2282999). The settings on record: BioMAP 3C HUVEC, VCAM1 ELISA, cytokine-stimulated; actives raise or lower the signal. In a few lines:
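Vascular primary endothelium (human umbilical vein) was exposed to chemicals and assayed 24 h later. VCAM-1 levels came from ELISA, with DMSO serving as baseline for bidirectional fitting.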

The target of assay [16] is Hepatocyte nuclear factor 4-alpha (Homo sapiens) (UniProt P41235). Nature of the assay: ATG_HNF4a_TRANS: Attagene TRANS-FACTORIAL HepG2 Assay for human Hepatocyte Nuclear Factor 4 alpha (HNF4a) (AID 2282982; active means hit-call score of the fitted dose curve at least 0.9, where 1 is the maximum). The settings on record: HepG2 HNF4a transactivation reporter, mRNA readout. An outline of the steps: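 Using HepG2 liver cells transfected with GAL4-UAS reporter units, chemical-induced mRNA increases were assessed after 24 hours. Fluorescent RT-PCR fragments were separated by capillary electrophoresis and compared with DMSO negative controls.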
Chain of Hepatocyte nuclear factor 4-alpha (Homo sapiens) (P41235 whole entry, looked up, the tested form may be a part): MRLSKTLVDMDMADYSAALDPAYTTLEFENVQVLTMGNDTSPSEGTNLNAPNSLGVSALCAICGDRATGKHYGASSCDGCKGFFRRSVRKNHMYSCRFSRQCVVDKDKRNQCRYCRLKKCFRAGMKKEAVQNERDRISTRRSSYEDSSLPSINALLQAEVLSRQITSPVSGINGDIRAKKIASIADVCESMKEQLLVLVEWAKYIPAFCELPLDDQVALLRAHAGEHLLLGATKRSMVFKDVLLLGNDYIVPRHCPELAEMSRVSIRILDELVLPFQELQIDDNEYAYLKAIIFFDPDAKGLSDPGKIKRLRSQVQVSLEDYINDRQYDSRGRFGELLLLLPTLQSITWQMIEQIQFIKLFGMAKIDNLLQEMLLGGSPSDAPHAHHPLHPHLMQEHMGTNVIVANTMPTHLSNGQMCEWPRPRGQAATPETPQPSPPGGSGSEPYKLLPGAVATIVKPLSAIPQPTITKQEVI

A short description of assay [17]: ATG_M_06_TRANS: Attagene TRANS-FACTORIAL HepG2 Assay for M06 Transcription Factor (Internal Marker) (AID 2282983; active means hit-call score of the fitted dose curve at least 0.9, where 1 is the maximum;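 further: reporter transcript level by RT-PCR then capillary electrophoresis fluorescence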). The settings on record: HepG2 Attagene TRANS M06 internal marker reporter. In a few lines:
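mRNA levels of a reporter transcript, quantified as FAM fluorescence on capillary electrophoresis, served as readout. HepG2 cells expressing exogenous GAL4-chimera reporter constructs were exposed for 24 h. Gain of signal over DMSO was evaluated.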

Chain of Oxysterols receptor LXR-beta (Homo sapiens) (P55055 whole entry, looked up, the tested form may be a part): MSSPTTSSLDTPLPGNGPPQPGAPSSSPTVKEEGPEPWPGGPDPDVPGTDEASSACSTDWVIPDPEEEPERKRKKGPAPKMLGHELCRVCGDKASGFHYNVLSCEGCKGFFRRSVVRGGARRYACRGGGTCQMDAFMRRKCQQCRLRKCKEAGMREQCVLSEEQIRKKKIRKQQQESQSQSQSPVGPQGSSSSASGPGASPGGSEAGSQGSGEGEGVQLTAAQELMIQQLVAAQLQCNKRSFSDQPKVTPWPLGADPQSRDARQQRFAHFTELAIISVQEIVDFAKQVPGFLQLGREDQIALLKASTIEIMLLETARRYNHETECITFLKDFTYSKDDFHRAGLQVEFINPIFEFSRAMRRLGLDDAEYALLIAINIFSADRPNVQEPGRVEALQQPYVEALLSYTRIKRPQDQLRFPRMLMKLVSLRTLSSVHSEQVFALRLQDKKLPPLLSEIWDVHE
Chain of Nuclear respiratory factor 1 (Homo sapiens) (Q16656 whole entry, looked up): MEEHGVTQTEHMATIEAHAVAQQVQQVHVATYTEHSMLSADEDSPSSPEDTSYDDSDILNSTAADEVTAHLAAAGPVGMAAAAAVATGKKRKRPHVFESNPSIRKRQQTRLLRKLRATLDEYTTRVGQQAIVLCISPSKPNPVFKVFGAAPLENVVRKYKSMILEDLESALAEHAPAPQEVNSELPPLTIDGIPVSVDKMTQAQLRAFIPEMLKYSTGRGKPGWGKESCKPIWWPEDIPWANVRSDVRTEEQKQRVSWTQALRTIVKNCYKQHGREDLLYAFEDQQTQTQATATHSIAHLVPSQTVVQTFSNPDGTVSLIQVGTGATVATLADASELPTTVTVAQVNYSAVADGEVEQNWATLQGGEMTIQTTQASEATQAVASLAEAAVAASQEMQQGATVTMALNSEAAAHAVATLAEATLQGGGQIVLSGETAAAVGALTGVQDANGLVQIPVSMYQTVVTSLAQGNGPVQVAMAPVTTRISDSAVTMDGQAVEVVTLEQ
Chain of Nuclear receptor subfamily 4 group A member 2 (Homo sapiens) (P43354 whole entry, looked up, the tested form may be a part): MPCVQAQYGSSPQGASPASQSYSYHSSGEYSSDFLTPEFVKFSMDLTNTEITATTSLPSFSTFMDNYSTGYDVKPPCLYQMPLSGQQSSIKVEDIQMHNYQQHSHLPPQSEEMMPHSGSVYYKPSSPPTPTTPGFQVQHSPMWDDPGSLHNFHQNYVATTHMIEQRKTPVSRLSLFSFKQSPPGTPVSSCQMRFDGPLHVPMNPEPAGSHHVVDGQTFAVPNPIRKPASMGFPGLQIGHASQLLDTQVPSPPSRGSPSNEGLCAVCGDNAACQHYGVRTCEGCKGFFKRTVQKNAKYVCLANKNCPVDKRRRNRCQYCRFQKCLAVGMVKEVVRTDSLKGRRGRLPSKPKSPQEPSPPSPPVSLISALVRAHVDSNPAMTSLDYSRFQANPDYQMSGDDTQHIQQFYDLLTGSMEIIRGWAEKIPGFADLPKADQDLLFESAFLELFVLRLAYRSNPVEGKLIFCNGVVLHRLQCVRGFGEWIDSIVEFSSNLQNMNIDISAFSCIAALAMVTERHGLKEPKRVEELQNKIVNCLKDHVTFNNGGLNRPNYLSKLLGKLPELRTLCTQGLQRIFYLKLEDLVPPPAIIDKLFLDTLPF
Chain of Transcriptional activator Myb (Homo sapiens) (P10242 whole entry, looked up): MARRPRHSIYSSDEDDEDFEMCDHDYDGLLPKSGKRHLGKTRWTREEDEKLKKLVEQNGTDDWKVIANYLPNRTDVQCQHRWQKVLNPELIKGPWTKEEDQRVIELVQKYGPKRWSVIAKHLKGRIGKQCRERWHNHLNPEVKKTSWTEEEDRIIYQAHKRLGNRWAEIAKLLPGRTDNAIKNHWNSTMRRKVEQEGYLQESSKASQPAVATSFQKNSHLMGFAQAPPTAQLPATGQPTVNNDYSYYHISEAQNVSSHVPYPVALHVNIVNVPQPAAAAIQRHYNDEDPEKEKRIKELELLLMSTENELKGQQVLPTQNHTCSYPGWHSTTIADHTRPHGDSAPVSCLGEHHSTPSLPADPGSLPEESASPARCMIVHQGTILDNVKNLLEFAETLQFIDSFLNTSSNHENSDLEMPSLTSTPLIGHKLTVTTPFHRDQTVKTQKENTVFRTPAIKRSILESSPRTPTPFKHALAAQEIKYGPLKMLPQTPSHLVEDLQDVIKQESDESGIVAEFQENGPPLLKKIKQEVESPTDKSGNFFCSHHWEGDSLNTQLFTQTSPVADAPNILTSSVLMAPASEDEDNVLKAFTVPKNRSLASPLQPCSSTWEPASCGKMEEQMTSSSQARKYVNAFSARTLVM

Regarding `CCCCCCOc1ccc(O)cc1`, the compound was classed as inactive in assay [1], in [2], in assay [3], in [4], in assay [5] and in [6]. Besides, the result in [7] and in assay [8] was inactive.
One may read the AC50 as the concentration at which the activity in the assay is half-maximal. Regarding `CC(=O)OC(C)(C)C1CC=C(C)CC1` (centres undefined), the compound was classed as inactive in assay [1], in assay [3], in assay [9], in [4], in assay [5] and in assay [10]. Besides, the result in [6], in assay [11], in assay [12] and in [15] was inactive. Also, the concentration at half-maximal activity (AC50) in assay [13] was 29.8 µM (active); in [14] it was 32.3 µM (active).
As for `C=C(C)C(=O)OCCC[Si](OC)(OC)OC`, the result in [1], in [2], in assay [16], in assay [3], in assay [4] and in assay [5] was inactive. The compound was classed as inactive in assay [10], in assay [6], in [7], in assay [11], in [12] and in assay [8].
As to `CCCCCCCCOC(C)=O`, the compound was called inactive in [1], in [2], in assay [17], in assay [9], in [4] and in assay [5]. Further, the compound was classed as inactive in [10], in assay [6], in [7], in assay [11], in assay [12] and in [8].
On to `O=c1cc(-c2ccc(O)cc2)oc2cc(O)cc(O)c12`, for which the compound was called inactive in assay [1], in [2], in assay [17], in [9], in assay [4] and in [5]. In addition, the result in [10], in [6] and in [11] was inactive. Further, the AC50 in assay [12] is 26.5 µM (active).
Consider `CC1(C)CC(=O)CC(C)(C)N1`, for which the compound was classed as inactive in [1], in assay [2], in assay [17], in [9], in assay [4] and in [5]. Besides, the compound was called inactive in [10], in assay [6], in assay [7], in assay [11], in assay [12] and in [8].
In the case of `CC(=O)OCC=C(C)CCC=C(C)CCC=C(C)C`, the call in assay [1], in [2], in [17], in [9], in [4] and in assay [6] was inactive. Further, the result in [7], in [12], in assay [13], in assay [14] and in [15] was inactive. The AC50 in [5] was 154 µM (active); in assay [10], 157 µM (active); in [11], 49.5 µM (active).
For the compound `CCC(C)COC(=O)CC(C)C` (centres undefined), the call in assay [1], in assay [2], in [3], in [4], in assay [5] and in assay [10] was inactive. For the same compound, the outcome in assay [6], in assay [7], in assay [11], in assay [12] and in assay [8] was inactive.
`CC1=CC[C@@H]2C[C@H]1C2(C)C`: the result in [1], in assay [2], in assay [9], in [4], in [5] and in [10] was inactive. Also, the compound was called inactive in assay [6], in assay [7], in assay [11] and in assay [12].
On to `CC1=CCC(=C(C)C)CC1`, for which the result in [1], in [2], in [9], in [4], in assay [5] and in assay [6] was inactive. Besides, the compound was classed as inactive in [8]. In addition, in [11], the half-maximal activity concentration (AC50) was 32 µM (active).
